Results on 34 compounds are retold here after ChEMBL document CHEMBL3988442, “University of Dundee, Small-Polar-MMV Screening Library” (2021).

The experiment has as its target T1, Methionyl-tRNA synthetase, putative (Leishmania donovani (strain BPK282A1)) (UniProt E9BF75).
T1 sequence (whole entry): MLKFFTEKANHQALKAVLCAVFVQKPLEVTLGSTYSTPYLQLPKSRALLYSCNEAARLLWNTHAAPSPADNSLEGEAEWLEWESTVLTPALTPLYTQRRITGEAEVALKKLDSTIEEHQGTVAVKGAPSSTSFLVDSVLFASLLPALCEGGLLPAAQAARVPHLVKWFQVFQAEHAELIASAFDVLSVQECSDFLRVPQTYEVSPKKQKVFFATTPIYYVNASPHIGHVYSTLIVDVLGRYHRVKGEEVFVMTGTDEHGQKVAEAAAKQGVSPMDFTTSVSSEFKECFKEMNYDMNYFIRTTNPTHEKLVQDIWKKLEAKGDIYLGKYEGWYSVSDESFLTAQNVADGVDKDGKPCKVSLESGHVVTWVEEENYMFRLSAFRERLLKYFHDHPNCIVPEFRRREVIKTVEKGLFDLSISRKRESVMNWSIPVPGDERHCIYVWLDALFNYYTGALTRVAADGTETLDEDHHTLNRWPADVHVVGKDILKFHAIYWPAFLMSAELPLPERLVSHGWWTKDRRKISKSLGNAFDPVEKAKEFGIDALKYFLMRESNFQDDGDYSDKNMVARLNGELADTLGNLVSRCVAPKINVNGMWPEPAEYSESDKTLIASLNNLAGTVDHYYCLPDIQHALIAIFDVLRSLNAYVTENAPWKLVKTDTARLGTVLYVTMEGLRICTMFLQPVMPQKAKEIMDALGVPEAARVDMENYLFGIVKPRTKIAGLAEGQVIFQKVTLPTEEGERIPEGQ
The experiment is described as follows: Leishmania donovani Methionine tRNA synthetase (LdMetRS):v7. Dose response assay. On the set-up: conc 80 nM, time 150 minutes. The experiment is classed as functional.

In the case of `COCCNc1ccc2ncc(-c3ccc4onc(N)c4c3)n2n1`, the PXC50 was less than 4 (MAX_EFFECT 3.125) and less than 4 (MAX_EFFECT 3.947368421).
Regarding `Cc1nc(N(C)CCC#N)c2c3c(sc2n1)CC(C)CC3` (stereo not drawn), the PXC50 is less than 4 (MAX_EFFECT 3.723404255) and less than 4 (MAX_EFFECT 5.699481865).
`Cc1nc(N2CCNC(=O)C2)c2c(CC(C)C)csc2n1`: the PXC50 was less than 4 (MAX_EFFECT 4.371584699) and less than 4 (MAX_EFFECT 6.951871658).
On to `CNc1nc(CN2CCOCC2)nc2sc3c(c12)CCC(C)C3` (stereo not drawn), for which the PXC50 is less than 4 (MAX_EFFECT 4.668304668) and less than 4 (MAX_EFFECT 7.035175879).
Regarding `NC(=O)C1CN(c2nc(C3CC3)nc3sc4c(c23)CCCC4)CCO1` (stereo not drawn), the PXC50 was less than 4 (MAX_EFFECT 5.699481865) and less than 4 (MAX_EFFECT 7.446808511).
Regarding `CCc1nc(NCCO)c2cc(CC)sc2n1`, the PXC50 by setting is: (MAX_EFFECT 6.532663317) less than 4; (MAX_EFFECT 10.07371007) less than 4.
For `Cn1cc(CN2CCC(F)(F)C3(CCN(c4ccccn4)C3)C2)cn1` (stereo not drawn), the PXC50 by setting is: (MAX_EFFECT 6.802721088) less than 4; (MAX_EFFECT 8.971962617) less than 4.
Turning to `OC1CN(c2nc(C3CC3)nc3sc4c(c23)CCCC4)C1`, the PXC50 runs as follows: (MAX_EFFECT 6.914893617) less than 4; (MAX_EFFECT 8.808290155) less than 4.
With `CNC(=O)CNc1nc(CN2CCCCC2)nc2sc3c(c12)CCC3`, the PXC50 was less than 4 (MAX_EFFECT 7.304785894) and less than 4 (MAX_EFFECT 12.46819338).
Consider `CC(=O)N1CCN(c2nc(C(F)(F)F)nc3sc(C)c(C)c23)CC1`, for which the PXC50 reads like this: (MAX_EFFECT 7.310704961) less than 4; (MAX_EFFECT 8.093994778) less than 4.
On to `CCc1nc(N2CCN(CC)CC2)c2cc(CC)sc2n1`, for which the PXC50 runs as follows: (MAX_EFFECT 7.407407407) less than 4; (MAX_EFFECT 9.066666667) less than 4.
Turning to `Cc1c(-c2cc(C(F)(F)F)nc(N3CCC(N)CC3)n2)cnn1C`, the PXC50 is, setting by setting: (MAX_EFFECT 7.485604607) less than 4; (MAX_EFFECT 8.133971292) less than 4.
Consider `CCNc1nc(CC)nc2sc(CC)cc12`, for which the PXC50 by setting is: (MAX_EFFECT 7.537688442) less than 4; (MAX_EFFECT 11.05651106) less than 4.
`CC(O)c1ccc(Cl)cc1Cl` (stereo not drawn): the PXC50 (MAX_EFFECT 7.559395248) was less than 3 and the PXC50 (MAX_EFFECT 15.39923954) is less than 3.
Regarding `Cc1nc(NC(C(=O)O)C(C)C)c2c(C)c(C)sc2n1` (stereo not drawn), the PXC50 runs as follows: (MAX_EFFECT 8.0) less than 4; (MAX_EFFECT 9.523809524) less than 4.
Compound `OB1OCc2cc(C(F)(F)F)ncc21` registered a PXC50 (MAX_EFFECT 8.490566038) of less than 4 and a PXC50 (MAX_EFFECT 11.87214612) of less than 4.
Consider `Cc1nc(N2CCC(O)CC2)c2c(-c3cccs3)csc2n1`, for which the PXC50 reads like this: (MAX_EFFECT 8.905852417) less than 4; (MAX_EFFECT 9.319899244) less than 4.
Take `Cc1sc2nc(CN3CCOCC3)nc(NC3CCS(=O)(=O)C3)c2c1C` (stereo not drawn): the PXC50 by setting is: (MAX_EFFECT 9.625668449) less than 4; (MAX_EFFECT 10.38251366) less than 4.
As to `Cc1sc2nc(CN(C)Cc3ccc(C(F)(F)F)cc3)nc(N)c2c1C`, the PXC50 reads like this: (MAX_EFFECT 10.05291005) less than 4; (MAX_EFFECT 12.8) less than 4.
Consider `CCc1cc2c(NCCCN(C)C)nc(-c3ccccc3)nc2s1`, for which the PXC50 was less than 4 (MAX_EFFECT 10.07371007) and less than 4 (MAX_EFFECT 10.55276382).
`Cc1ccc(-c2cc(C(F)(F)F)nc(N3CCOCC3)n2)s1`: the PXC50 (MAX_EFFECT 10.18276762) is less than 4 and the PXC50 (MAX_EFFECT 14.09921671) was less than 4.
Regarding `CCc1nc(NCCCOC(C)C)c2c3c(sc2n1)CCC3`, the PXC50 runs as follows: (MAX_EFFECT 10.56511057) less than 4; (MAX_EFFECT 12.06030151) less than 4.
As to `CS(=O)(=O)N1CCN(CC2OB(O)c3ccccc32)CC1` (stereo not drawn), the PXC50 by setting is: (MAX_EFFECT 11.13207547) less than 4; (MAX_EFFECT 15.06849315) less than 4.
In the case of `CCc1nc(NCCCC(=O)O)c2cc(CC)sc2n1`, the PXC50 runs as follows: (MAX_EFFECT 11.55778894) less than 4; (MAX_EFFECT 13.02211302) less than 4.
On to `COC(=O)c1sc2nc(C)nc(N(C)Cc3cccnc3)c2c1C`, for which the PXC50 by setting is: (MAX_EFFECT 13.66120219) less than 4; (MAX_EFFECT 13.90374332) less than 4.
In the case of `CCOC(=O)N1CCN(c2nc(C)nc3sc4c(c23)CCCC4)CC1`, the PXC50 by setting is: (MAX_EFFECT 14.58333333) less than 4; (MAX_EFFECT 16.22807018) less than 4.
For the compound `CCc1nc(N2CCCC(C(=O)O)C2)c2c3c(sc2n1)CCC3` (stereo not drawn), the PXC50 runs as follows: (MAX_EFFECT 18.93939394) less than 4; (MAX_EFFECT 20.91836735) less than 4.
`CC(C)C[C@H](N)COc1ccc(OCc2ccccc2)c(F)c1` yielded a PXC50 (MAX_EFFECT 25.05175983) of less than 4 and a PXC50 (MAX_EFFECT 28.78464819) of less than 4.
The compound `COCCNc1nc(CSc2ccccc2)nc2sc(C)c(C)c12` showed a PXC50 (MAX_EFFECT 27.86885246) of less than 4 and a PXC50 (MAX_EFFECT 28.34224599) of less than 4.
Regarding `COCCNC(=O)c1ccc2ccc(N(C)CC3CC3)n2c1`, the PXC50 (MAX_EFFECT 29.93197279) is less than 4 and the PXC50 (MAX_EFFECT 41.12149533) was less than 4.
Regarding `Cc1nc(N2CCCCC2)c2c(-c3cccs3)csc2n1`, the PXC50 by setting is: (MAX_EFFECT 30.98236776) less than 4; (MAX_EFFECT 31.29770992) less than 4.
Consider `CCN1c2ccc(-c3cncn3CCCn3ccnc3C)cc2CC1C` (stereo not drawn), for which the PXC50 is, setting by setting: (MAX_EFFECT 36.73469388) less than 4; (MAX_EFFECT 44.48598131) less than 4.
`CN(c1ncnc2c1cnn2C)C1CCCN(c2cccnn2)C1` (stereo not drawn): the PXC50 reads like this: (MAX_EFFECT 40.92592593) less than 4; (MAX_EFFECT 46.94835681) less than 4.
In the case of `CCOC(=O)CCN(C)c1nc(C)nc2sc(-c3ccccc3)cc12`, the PXC50 was less than 4 (MAX_EFFECT 45.45454545) and less than 4 (MAX_EFFECT 46.44808743).
